Experimental data taken from PubChem BioAssay AID1835 (Johns Hopkins Ion Channel Center, 2009).
Hit rate of the full screen: of about 2,400 compounds, about 750 (31%) were called active. The list shows a part of the results. A number with no mark means an inactive call.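 Rule for the calls: active = median signal gain over dofetilide-blocked control wells reaching their mean plus 3 SD, so readout 1 at least 0; inactive = the rest.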

biological target: Voltage-gated inwardly rectifying potassium channel KCNH2 (Homo sapiens) (UniProt Q12809); experiment: hERG protection against dofetilide inhibition, confirmation, cell-based, thallium flux, duplicate retest, dofetilide IC70 (AID 1835); details: hERG cell line, FluxOR thallium flux, dofetilide-blocked; at 10 µM; active compounds read high
Sequence (Q12809 whole entry, looked up): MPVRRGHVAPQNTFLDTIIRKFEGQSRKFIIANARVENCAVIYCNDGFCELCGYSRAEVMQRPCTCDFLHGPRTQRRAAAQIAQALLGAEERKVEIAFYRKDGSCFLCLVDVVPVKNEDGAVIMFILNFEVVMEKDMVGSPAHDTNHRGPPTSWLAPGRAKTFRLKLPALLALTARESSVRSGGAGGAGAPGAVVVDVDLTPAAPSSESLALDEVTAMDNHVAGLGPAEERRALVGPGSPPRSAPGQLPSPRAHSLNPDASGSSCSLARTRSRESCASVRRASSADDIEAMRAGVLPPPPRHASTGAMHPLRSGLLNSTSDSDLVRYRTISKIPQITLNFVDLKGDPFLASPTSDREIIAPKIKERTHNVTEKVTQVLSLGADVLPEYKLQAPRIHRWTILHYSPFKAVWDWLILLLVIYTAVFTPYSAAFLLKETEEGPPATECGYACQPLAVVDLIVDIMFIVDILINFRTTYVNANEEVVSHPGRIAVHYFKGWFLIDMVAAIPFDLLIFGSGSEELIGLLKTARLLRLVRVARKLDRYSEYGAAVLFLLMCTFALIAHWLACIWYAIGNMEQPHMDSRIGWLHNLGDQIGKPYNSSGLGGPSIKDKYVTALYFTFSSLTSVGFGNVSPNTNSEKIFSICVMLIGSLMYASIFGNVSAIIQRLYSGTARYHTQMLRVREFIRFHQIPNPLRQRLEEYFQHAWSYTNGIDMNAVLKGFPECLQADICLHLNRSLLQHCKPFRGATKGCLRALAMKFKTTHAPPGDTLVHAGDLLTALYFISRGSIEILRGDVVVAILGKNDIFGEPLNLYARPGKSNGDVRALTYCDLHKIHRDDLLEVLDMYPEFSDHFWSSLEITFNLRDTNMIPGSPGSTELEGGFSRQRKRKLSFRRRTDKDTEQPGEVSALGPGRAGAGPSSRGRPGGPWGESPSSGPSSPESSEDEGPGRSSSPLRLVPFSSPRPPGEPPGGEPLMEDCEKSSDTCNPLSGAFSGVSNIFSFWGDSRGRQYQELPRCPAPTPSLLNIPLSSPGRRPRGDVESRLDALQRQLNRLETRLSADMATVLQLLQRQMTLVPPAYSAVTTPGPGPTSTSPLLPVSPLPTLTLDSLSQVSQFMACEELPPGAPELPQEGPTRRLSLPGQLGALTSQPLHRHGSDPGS

Going from `O=C(NNC(=O)c1ccc(Cl)cc1Cl)c1cnccn1` to `Cc1cccc(C(=O)NC(=S)NNC(=O)c2ccc(Cl)cc2)c1`, the activity increase over dofetilide control, less the hit threshold rises from -16% to -10%.

Compared with `Cc1ccccc1C(=O)c1cn[nH]c1-c1ccccc1O`, `O=C(O)Cc1sc(-c2ccc(Cl)cc2)nc1-c1ccccc1` is higher in activity increase over dofetilide control, less the hit threshold: -29% for the first, -10% for the second.

First: CC(C)CC(=O)Nc1nc(=S)ss1
Second: CC(C)Cc1nnc(NC(=O)Cc2ccccc2[N+](=O)[O-])s1
The activity increase over dofetilide control, less the hit threshold of the first is lower: -11% for the first, -5% for the second.

First: COc1nnc(-c2ccc(C)c(S(=O)(=O)NC(C)(C)CO)c2)c2ccccc12
Second: CCN(CC)CCCNC(=O)c1cn(-c2cccc(OC)c2)c(=O)c2ccccc12
The activity increase over dofetilide control, less the hit threshold of the first is lower: -17% for the first, -16% for the second.

First: CN(Cc1cnn(C)c1)C(=O)C1CCC(=O)N(Cc2cccc(C(F)(F)F)c2)C1 (centres undefined)
Second: CC(=O)Cn1c(=O)c2c(nc3n2CCCN3Cc2ccccc2)n(C)c1=O
The activity increase over dofetilide control, less the hit threshold of the first is higher: -10% for the first, -13% for the second.

Going from `Cc1cc(C)c(S(=O)(=O)Nc2cccc(-n3cnnn3)c2)c(C)c1` to `CCOC(=O)c1ccc(NC(=O)Cn2nnc(-c3ccccc3)n2)cc1`, the activity increase over dofetilide control, less the hit threshold falls from -14% to -19%.

Compared with `O=C(COC(=O)C1CCC(=O)N1)Nc1ccc(Oc2ccccc2)cc1` (centres undefined), `O=C(Nc1ccc(Oc2cccnc2)cc1)c1cccc([N+](=O)[O-])c1` is higher in activity increase over dofetilide control, less the hit threshold: -9% for the first, -6% for the second.

Going from `CN1CCN(S(=O)(=O)c2cccc(S(=O)(=O)c3ccc(Cl)cc3)c2)CC1` to `CN(C)S(=O)(=O)c1cc(NC2CC(=O)N(c3ccc(F)cc3)C2=O)ccc1Cl` (centres undefined), the activity increase over dofetilide control, less the hit threshold rises from -10% to -2%.

First: COc1cccc(NC(=O)c2nn(-c3ccc(OC)cc3OC)c(=O)c3ccccc23)c1
Second: CCc1ccc(NC(=S)Nc2cccc(OC)c2)cc1
The activity increase over dofetilide control, less the hit threshold of the first is higher: -8% for the first, -26% for the second.

Going from `Cc1ccc(C(=O)NNC(=S)NC(=O)c2ccc(Cl)cc2)cc1` to `COc1ccc(OCC(=O)NNC(=O)C(=O)Nc2ccc(C)cc2)cc1`, the activity increase over dofetilide control, less the hit threshold rises from -23% to -11%.

Compared with `Nc1nc2n(n1)C(=O)CC(c1ccc(Cl)cc1)N2` (centres undefined), `CCN(/N=C/c1ccc(Cl)cc1)c1cc(=O)n(C)c(=O)[nH]1` is lower in activity increase over dofetilide control, less the hit threshold: -10% for the first, -20% for the second.

Compared with `CCC(=O)NC(=S)NNC(=O)c1ccccc1[N+](=O)[O-]`, `COc1nccnc1NS(=O)(=O)c1ccc(NC(=S)NC(=O)c2ccccc2F)cc1` is lower in activity increase over dofetilide control, less the hit threshold: -3% for the first, -17% for the second.

First: O=C(Cn1cncn1)c1ccccc1Br
Second: COc1cccc(NC(=O)c2cncs2)c1
The activity increase over dofetilide control, less the hit threshold of the first is lower: -24% for the first, -13% for the second.

Compared with `CN(Cc1ccccc1)C1CCN(Cc2ccccc2[N+](=O)[O-])CC1`, `c1ccc(-c2ccnc3nc(N4CCN(c5ccccc5)CC4)nn23)cc1` is lower in activity increase over dofetilide control, less the hit threshold: -16% for the first, -35% for the second.

Going from `O=C(O)c1ccc2c(c1)C(=O)N(c1cc([N+](=O)[O-])ccn1)C2=O` to `O=C(Nc1c[nH]c(=O)[nH]c1=O)c1ccc2c(c1)C(=O)N(c1cccc([N+](=O)[O-])c1)C2=O`, the activity increase over dofetilide control, less the hit threshold falls from -3% to -10%.

Compared with `CCCN1Cc2cccc(C(=O)NCc3cccs3)c2C1=O`, `Cc1noc(C)c1COc1cccc(C(=O)NCc2cccc(Cl)c2)c1` is higher in activity increase over dofetilide control, less the hit threshold: -21% for the first, -18% for the second.

First: CCCCCCc1cc2cc(-c3nnc(-c4ccccc4O)o3)c(=O)oc2cc1O
Second: CCOc1cccc(C(=O)Nc2ccc3[nH]ncc3c2)c1
The activity increase over dofetilide control, less the hit threshold of the first is higher: -16% for the first, -18% for the second.

First: Cn1cc([N+](=O)[O-])c(C(=O)N/N=C\c2c[nH]c3ccccc23)n1
Second: Cc1nn(CC(=O)Nc2ccc(C(=O)N3CCCC3)cc2)c(=O)c2ccccc12
The activity increase over dofetilide control, less the hit threshold of the first is higher: -7% for the first, -11% for the second.

First: O=c1[nH]n2c(=O)c3c([nH]c2c1N=Nc1ccccc1)CCC3
Second: c1ccc(-c2csc(Nc3ccc4c(c3)OCCO4)n2)cc1
The activity increase over dofetilide control, less the hit threshold of the first is higher: -14% for the first, -17% for the second.

First: CN(C(=O)c1cnccn1)c1nnc(-c2cnccn2)s1
Second: COc1ccc(-c2cc(C(=O)N3CCCC3)no2)cc1OC
The activity increase over dofetilide control, less the hit threshold of the first is lower: -15% for the first, 0% for the second.

First: NC(=O)Cn1nnc(-c2ccc(CN3CCCCC3)cc2)n1
Second: COc1ccc(NC(=O)c2ccc(COCC(F)(F)C(F)F)cc2)cc1
The activity increase over dofetilide control, less the hit threshold of the first is lower: -23% for the first, -14% for the second.

First: N/C(=N\OCc1ccccc1)c1nonc1N
Second: COc1cc(CCC(=O)NNC(=O)c2ccc(C)cc2)cc(OC)c1OC
The activity increase over dofetilide control, less the hit threshold of the first is lower: -16% for the first, -3% for the second.

For `COc1ccc(NC(=O)c2ccc(NC3=NC4CS(=O)(=O)CC4S3)cc2)cc1` (centres undefined), the activity increase over dofetilide control, less the hit threshold was -17%.

For `O=C(Nc1nc(=S)ss1)c1ccc(Cl)cc1Cl`, the activity increase over dofetilide control, less the hit threshold was 70% (active).
In the case of `Cc1ccccc1C(=O)Nc1nc(=S)ss1`, the activity increase over dofetilide control, less the hit threshold is reported as 39% (active).
With `O=C(CCSc1ccc(Br)cc1)c1ccc(O)cc1` the activity increase over dofetilide control, less the hit threshold was 2% (active).
`CCSc1nc2c(sc3ccccc32)c(=O)n1C(C)C` was tested, and the activity increase over dofetilide control, less the hit threshold was 25% (active).
For `COc1cccc(-n2nc(C(=O)O)c3ccccc3c2=O)c1`, the activity increase over dofetilide control, less the hit threshold was 11% (active).
For `CC(C)CNC(=S)NC(=O)c1ccc(Cl)cc1`, the activity increase over dofetilide control, less the hit threshold was 19% (active).
`CCN(Cc1ccccc1)C(=S)NC(=O)c1ccccc1Br` was tested, and the activity increase over dofetilide control, less the hit threshold was 47% (active).
For `O=C(NC(=S)N(CCO)Cc1ccccc1)c1cc(Br)ccc1Cl`, the activity increase over dofetilide control, less the hit threshold was 7% (active).
For `CCCN(Cc1ccccc1)C(=S)NC(=O)c1ccccc1[N+](=O)[O-]`, the activity increase over dofetilide control, less the hit threshold was 52% (active).
In the case of `O=C(NC(=S)N(Cc1ccccc1)Cc1ccccc1)c1ccccc1F`, the activity increase over dofetilide control, less the hit threshold is reported as 32% (active).
`COc1ccc(-c2ccc(/C=N/NC(=O)c3cccnc3)o2)c([N+](=O)[O-])c1` was tested, and the activity increase over dofetilide control, less the hit threshold was 1% (active).
In the case of `O=c1[nH]c(N2CCN(c3ccccc3)CC2)nc2c1CCCC2`, the activity increase over dofetilide control, less the hit threshold is reported as 2% (active).
`O=C(Cn1nc(-c2ccccc2)c2ccccc2c1=O)Nc1ccc(O)cc1` was tested, and the activity increase over dofetilide control, less the hit threshold was 24% (active).
With `CCOC(=O)c1sc2nc(C)[nH]c(=S)c2c1C` the activity increase over dofetilide control, less the hit threshold was 21% (active).
With `CCOC(=O)c1sc2nc(Cc3ccc(Cl)cc3)[nH]c(=S)c2c1C` the activity increase over dofetilide control, less the hit threshold was 52% (active).
`COc1cccc(C(=O)NNC(=O)C(=O)Nc2ccc(C)cc2)c1` was tested, and the activity increase over dofetilide control, less the hit threshold was 56% (active).
`COc1ccc(C(=O)NNC(=O)C(=O)Nc2ccc(C)cc2)cc1` was tested, and the activity increase over dofetilide control, less the hit threshold was 30% (active).
`CCc1ccc(NC(=O)C(=O)NNC(=O)c2cccc(OC)c2)cc1` was tested, and the activity increase over dofetilide control, less the hit threshold was 70% (active).
For `CCc1ccc(NC(=O)C(=O)NNC(=O)c2ccc(OC)cc2)cc1`, the activity increase over dofetilide control, less the hit threshold was 87% (active).
